# Assay results from PubChem BioAssay (NCI).
# About 83,000 compounds went through this panel and 20% of them were active in at least one assay; those are over-represented in the sample as a whole.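 Cell lines were cultured in 96-well plates, exposed to a single compound concentration, and assessed for percent growth 48 hours later.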 Values without a mark were called inactive. Active and inactive are the calls of the source. The calls were made as follows: active = growth percent below 10; inactive = the rest.
# Columns and labels:
# Assay in all cases: NCI-60 one-dose screen, 48 h (100 = growth as untreated, 0 = no growth, -100 = all killed)
# Conditions in all cases: 10 µM unless noted
# [1] = system: HCT-15 colon
# [2] = system: HT29 colon
# [3] = system: SNB-75 CNS
# [4] = system: SNB-19 CNS
# [5] = system: U251 CNS
# [6] = system: PC-3 prostate
# [7] = system: SK-MEL-5 melanoma
# [8] = system: UACC-62 melanoma
# [9] = system: LOX IMVI melanoma
# [10] = system: SK-MEL-28 melanoma
# [11] = system: SK-MEL-2 melanoma
# [12] = system: EKVX NSCLC
# [13] = system: SN12C renal
# [14] = system: UO-31 renal
# [15] = system: TK-10 renal
# [16] = system: ACHN renal
# [17] = system: CAKI-1 renal
# [18] = system: A498 renal
# [19] = system: CCRF-CEM leukemia
# [20] = system: MOLT-4 leukemia
Structure (SMILES),growth [1],growth [2],growth [3],growth [4],growth [5],growth [6],growth [7],growth [8],growth [9],growth [10],growth [11],growth [12],growth [13],growth [14],growth [15],growth [16],growth [17],growth [18],growth [19],growth [20]
O=C(/C=C/c1cn(-c2ccccc2)nc1-c1ccc(Cl)cc1)c1ccc(F)cc1,58.8%,77%,74.6%,76.1%,76.6%,67.6%,86%,59%,68.7%,106%,88.6%,116%,78.1%,63.3%,107%,77.7%,76.5%,96.5%,40%,36.1%
Cn1ccc(=O)c(C(=O)Nc2nsc3ccc([N+](=O)[O-])cc23)c1,54.9%,68.2%,72.1%,91.3%,63.1%,56.8%,87.4%,32.6%,51.3%,78.3%,55.7%,81.7%,75.3%,28.1%,50%,32.6%,6.88% (active),31.9%,82.7%,83.4%
COc1cc(NS(=O)(=O)c2ccc(-c3cnc(C4CC4)o3)cc2)ccc1F,20.9%,2.64% (active),-15.8% (active),25.6%,22.1%,33.9%,15.5%,31.6%,35%,65.2%,54.2%,33%,41.1%,37.1%,43.8%,37.3%,35.4%,-6.34% (active),19.5%,31.9%
COc1ccc(-c2cc(-c3cccnc3)nc3sc4c(=O)[nH]c(-c5ccc(Cl)cc5)nc4c23)cc1OC,97%,96.3%,87.4%,95.9%,82.7%,90.4%,89.9%,90.5%,86%,102%,95.7%,90%,89.5%,78.1%,104%,93.4%,86.4%,91.2%,80.3%,37.6%
CN1C(=O)/C(=C\c2c(Cl)cccc2Cl)c2ccccc21,67%,84.5%,61.3%,80%,88.4%,95%,86.5%,71.2%,82.5%,94.4%,97.7%,87.6%,94.8%,75.4%,89.4%,97.2%,68.3%,55.4%,89.5%,79.4%
Cc1cc(C(=O)Nc2ncc(Cc3cccc(C(F)(F)F)c3)s2)c2ccccc2n1,17.3%,8.85% (active),18.1%,44.7%,18.5%,26.7%,0.694% (active),9.95% (active),12.6%,40.4%,-16% (active),43.2%,47.7%,29%,49.5%,28.1%,13.3%,0.174% (active),11.8%,14.9%
CN(c1cc2ncc(=O)[nH]c2cc1NC(N)=NCc1ccc(Cl)cc1)C1CCCCC1,99.9%,22.7%,58.2%,63.5%,-4.07% (active),64.3%,71.5%,72.3%,-45.6% (active),52.8%,92.7%,82.6%,67.9%,91%,85.2%,98.3%,98.5%,80.5%,21.9%,35.5%
CC(O)(c1ccccc1)C(c1ccccc1)C1CCCCN1 (stereo not given),96.6%,99.3%,100%,99.5%,100%,105%,103%,95.8%,96.8%,109%,117%,104%,93.1%,93.5%,102%,107%,102%,106%,101%,99.7%
O=C1NC(=C(Cl)Cl)/C(=N\S(=O)(=O)NCc2ccccc2)N1,105%,108%,84.6%,91.2%,91%,95.6%,96.6%,85.5%,93.8%,103%,103%,118%,90.7%,94.1%,107%,110%,101%,104%,75%,85.5%
CCN(C)S(=O)(=O)Nc1cccc(Nc2ncnc3cc(NC(=O)CCl)ccc23)c1Cl,-12.3% (active),-56.9% (active),6.04% (active),16.7%,-77.4% (active),0.153% (active),-83.6% (active),-22.5% (active),-79% (active),28.8%,17.7%,18.4%,-27.9% (active),-87.4% (active),1.2% (active),-67.8% (active),-15.4% (active),81.7%,5.63% (active),5.41% (active)
C#CCOc1ccc2ncnc(Nc3ccc(NC(=O)C=C)cc3)c2c1,-14.8% (active),-34.9% (active),70%,17.6%,-22.9% (active),3.24% (active),13.1%,-68.7% (active),-82.6% (active),2.36% (active),-0.222% (active),2.42% (active),1.14% (active),-26.4% (active),-62.7% (active),-96.6% (active),24.3%,74.1%,-39.5% (active),-34.7% (active)
CN(C)CCNC(=O)c1ccc(-c2nc3ccc4[nH]ncc4c3c3c2C2CCC3C2)cc1 (stereo not given),41.8%,34.4%,-12.4% (active),60.9%,44.8%,19.9%,16.4%,31.3%,26.2%,46.6%,-5.51% (active),68.4%,10.2%,8.05% (active),83%,17.4%,15.2%,-20.9% (active),6.57% (active),-8.33% (active)
Oc1c(Br)cc(Br)c2ccc(Cn3cc(-c4ccccc4C(F)(F)F)nn3)nc12,62.7%,107%,80.8%,94.3%,106%,104%,103%,95.5%,77.2%,96.9%,101%,95.5%,96.9%,78.7%,134%,61.8%,55%,106%,28.7%,6.89% (active)
CCOC(=O)n1cc(-c2nonc2-c2cn(C(=O)OCC)c3ccc(Br)cc23)c2ccccc21,76.8%,76.1%,73.1%,93.5%,89.8%,69%,82.3%,58.7%,74.6%,100%,87.5%,73.3%,88.1%,46.9%,90.8%,64.5%,60.1%,82.3%,87.7%,72.2%
CCOC(=O)c1cc2c(n1C)-c1nc(NC(C)=O)sc1CCC2,88.3%,88%,71.4%,83.6%,78.2%,51%,80.4%,69.5%,79.6%,107%,89.9%,60.7%,81.9%,43.2%,138%,86.7%,76.4%,53.2%,73.8%,81.6%
COc1c(C(=O)Nc2ccc(C)c(Br)c2)ccc2ccccc12,61.2%,78.5%,88.4%,95.3%,96.2%,87.7%,98.3%,71.6%,95.1%,93.3%,102%,66.3%,96.8%,85.5%,103%,104%,71.9%,91.2%,91.3%,73.7%
CCCCCC(/C=N\NC(=S)N/N=C/C(=C/c1ccccc1)CCCCC)=C\c1ccccc1,45.4%,105%,102%,56.8%,55.3%,46.1%,68.2%,56.8%,60.8%,93.7%,80.9%,76.6%,68.1%,45.4%,87.3%,69.3%,42.1%,70.1%,31.1%,42%
Cc1c[n+](Cc2ccc3ccccc3c2)cn1Cc1ccc2ccccc2c1,95.1%,-35.5% (active),-0.361% (active),17.7%,8.55% (active),10.3%,-71.2% (active),-30.5% (active),19.5%,4.48% (active),-48.5% (active),38.1%,7.56% (active),77.6%,-4.54% (active),89.5%,94%,50.1%,3.95% (active),-3.59% (active)
COC(=O)/C=C1/SC(=Nc2ccc(C(F)(F)F)cc2)N(CCc2c[nH]c3ccc(O)cc23)C1=O,3.12% (active),-49.9% (active),-3.46% (active),-2.49% (active),-37.7% (active),-33.8% (active),-61.9% (active),-53.6% (active),-60% (active),-29.5% (active),-33.5% (active),41.1%,-69% (active),-18.5% (active),11.7%,-46.1% (active),31.4%,-1.57% (active),-9.32% (active),-36.2% (active)
CC(=O)Oc1ccc(/C(=C(\C)c2ccc(Cl)cc2)c2ccc(OCCN3CCCCC3)cc2)cc1,-16.3% (active),-25.9% (active),41.7%,42.2%,18.3%,28.1%,37.1%,42.8%,-65% (active),-48.5% (active),58.4%,62.7%,64.6%,47.7%,68.4%,58.3%,74.9%,57.5%,17.5%,-8.3% (active)
Nc1cnc(C(=O)NNc2nc3cc(F)ccc3n3cccc23)cn1,24.8%,35%,87.2%,36.1%,36.7%,47.2%,34.5%,22.7%,22%,40%,75%,26.2%,46.6%,8.25% (active),51.3%,12.9%,29.5%,44.7%,21.4%,19%
C=C(C)[C@@H]1CC[C@]2(C(=O)N3CCOCC3)CC[C@]3(C)[C@H](CC[C@@H]4[C@@]5(C)C/C(=C/c6ccncc6)C(=O)C(C)(C)[C@@H]5CC[C@]43C)[C@@H]12,42.6%,33.8%,78.5%,76.9%,55.7%,25.2%,60.6%,43.1%,60%,74%,72.2%,60.8%,62.6%,52.6%,91%,58.4%,56.8%,68.9%,31.7%,30.3%
CNC(=O)c1ccccc1Oc1nc(Nc2cc(OC)c(OC)c(OC)c2)ncc1Br,59.9%,45.1%,53.1%,94.9%,57.6%,61.4%,80%,50.7%,21.8%,80.5%,1.29% (active),55.3%,75.8%,33%,50.5%,67.1%,37%,-18.3% (active),59.5%,68.6%
O=C(CSc1nc2ccc([N+](=O)[O-])cc2[nH]1)Nc1ccc([N+](=O)[O-])cc1,22.9%,13.1%,29.7%,12.4%,13.7%,12.7%,-12.7% (active),2.77% (active),23.5%,30.7%,-5.26% (active),20.3%,9.04% (active),9.43% (active),31.8%,21.4%,12.7%,-6.66% (active),16.8%,5.72% (active)
O=C1NC(=O)C(Cc2ccc(OCc3ccc(-c4ccc(Cl)cc4Cl)cc3)cc2)S1 (stereo not given),39.5%,86.3%,59.1%,73.8%,57.6%,32.2%,-28.4% (active),41.9%,37.1%,65.3%,49.8%,37.8%,59.5%,34.1%,72.9%,55.2%,32.7%,83.4%,42.2%,17%
COC(=O)CC[C@H](C)[C@H]1CC[C@H]2[C@@H]3CC[C@@H]4CC5(CC[C@]4(C)[C@H]3CC(=O)[C@]12C)Nc1ccccc1NC5=NC(C)(C)C (stereo not given in full),51.4%,69.8%,71.1%,81.5%,48.3%,56.5%,77.5%,57.9%,47.4%,89.2%,90.9%,87.5%,87.9%,88.7%,97.4%,86.4%,59.2%,63.5%,54.7%,54.6%
Cc1ccc2c(n1)C(=O)C(Br)=C(C1CCCC1)C2=O,99.5%,109%,99.7%,98.1%,97.4%,89.9%,97.3%,98.5%,91.6%,117%,112%,98.9%,95.2%,78.3%,120%,77.9%,90.8%,108%,26.2%,34.6%
COc1ccccc1CNc1c2ccccc2nc2ccccc12,26%,17.7%,63.5%,35.8%,38.6%,43.2%,59.2%,60.5%,18.9%,80%,73.5%,65.7%,34.7%,33.7%,55.5%,22.7%,45.7%,13.3%,37.5%,20.7%
